Sampled rows, rich in hits. Any-hit rate of the full collection: about 2.9%.
D3 ag = D3 dopamine receptor (human) agonism. D3R DiscoveRx beta-arrestin cells, luminescence, 90 min. max activation, %. AID 652048. 410,000 tested, 0.58% active; in the data active = max activation above about 30%; also: 0% is about no effect
Target sequence (P35462 whole entry, looked up): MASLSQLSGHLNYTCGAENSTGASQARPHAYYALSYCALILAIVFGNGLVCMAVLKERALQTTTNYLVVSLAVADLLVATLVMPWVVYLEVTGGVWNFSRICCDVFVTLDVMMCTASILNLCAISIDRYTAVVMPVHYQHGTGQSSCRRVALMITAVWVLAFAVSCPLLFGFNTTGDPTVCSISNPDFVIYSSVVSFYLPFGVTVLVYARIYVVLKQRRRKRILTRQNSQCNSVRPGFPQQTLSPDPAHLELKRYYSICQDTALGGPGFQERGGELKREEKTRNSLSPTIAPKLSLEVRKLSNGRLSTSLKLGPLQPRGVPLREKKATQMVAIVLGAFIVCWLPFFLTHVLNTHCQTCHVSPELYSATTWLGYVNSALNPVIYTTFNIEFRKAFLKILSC
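Agonist-mode cell screen: cells plated at 1500/well and incubated overnight at 37 °C, then exposed to library compounds for 90 min at 37 °C. Detection reagent was added for 30–60 min at room temperature, and luminescence was read.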
a7 integrin act = activates integrin-mediated alleviation for muscular dystrophy | alpha7betagal myoblasts, beta-gal FDG fluorescence, 48 h | Potency, µM (top dose mostly 38.3 µM), without a hit: at the highest dose activation, hits mostly activators | 350,000 tested, 0.064% active; active = well fitted activation curve with a large enough effect; inconclusive = small, poorly fitted or top-dose-only effect; inactive = no such curve, though single readings can be large or run the other way;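 also: potency is read from the fitted curve at half-maximal effect; 100% = response of the positive control SU9516; nearly all actives have a fitted effect of over 60% in size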
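alpha7betagal+/- myoblasts (passage 13, 250/well) treated 48 h at 37C with compounds at 1:260 dilution of DMSO stock. Lysed, then beta-galactosidase activity read as FDG fluorescence (ex 480/em 540) after 30 min, with pre-read for autofluorescence.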
D3 antag = D3 dopamine receptor (human) antagonism | P35462 | D3R cells, DiscoveRx beta-arrestin luminescence, antagonist mode; active compounds read low | max response, negative = inhibition, % | 360,000 tested, 2.5% active | AID 652054; in the data active = max response below about -50%; inconclusive = no clear call, values can overlap the other calls; also: % is scaled to controls: 0 for no effect and ±100 for the full control effect
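Cells plated overnight at 1500 cells/well, then exposed to library compounds with dopamine controls for 90 minutes at 37 degrees C. DiscoveRx reagent added for 30–60 minutes at room temperature; luminescence read, quantitative HTS format.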
The depositor's hits bear a star; ? = inconclusive; / = not tested or not shown.

SMILES	D3 ag	a7 integrin act	D3 antag
Cc1cc(C)c(NC(=O)CC(=O)c2ccccc2)c(Cl)c1	-4.6	13.5%	26.3
O=C(Cn1c(-c2cccs2)cc2ccccc21)NCCCN1CCN(c2ccc(F)cc2)CC1	-4.5	/	/
c1ccc(-c2n[nH]c(-c3ccccc3)c2-c2nc3ccccc3[nH]2)cc1	-5.1	-36.5%	-56.4*
CN(C)CCCn1c(N)c(S(=O)(=O)c2ccccc2)c2nc3ccccc3nc21	-4.0	0.0%	?
CC(C)(c1cc(Br)c(O)c(Br)c1)c1cc(Br)c(O)c(Br)c1	30.2*	/	0.0
CCOC(=O)c1cc2c(=O)n3ccccc3nc2n(Cc2ccco2)c1=NC(=O)c1ccc(OCC)cc1	21.7	/	/
Cc1nc2ccc(S(=O)(=O)NC(CC(C)C)C(=O)N3CCN(c4ccc(F)cc4)CC3)cc2s1 (stereo not given)	5.0	/	/
CCCOP(=O)(c1ccc(N(C)C)cc1)C(O)c1ccc(Cl)cc1 (stereo not given)	-9.2	0.7%	-5.4
CN(C)S(=O)(=O)c1cccc(C(=O)Nc2ccccc2N2CCCCC2)c1	14.2	-35.3%	32.5
CCCCNC(=O)C1CC(c2ccc(C(F)(F)F)cc2)=NO1 (stereo not given)	19.8	6.0%	9.0
CCCNC(=O)C1(C)CCN(CCOc2ccc(Cl)cc2)C1 (stereo not given)	-1.0	/	-72.0*
O=C(O)c1cccc(N/N=C/c2sc(N3CCOCC3)nc2-c2ccccc2)c1	0.1	-6.5%	5.4
COc1cc(NC(=O)COn2nnc3ccc(S(C)(=O)=O)cc32)cc(OC)c1	-0.4	1.4%	-14.1
CCC(=O)Nc1cc(C)c(NC(=O)c2ccccc2OC)cn1	2.7	5.9%	-18.7
COc1cccc2[nH]c3c(=O)n(CCCN4CCOCC4)cnc3c12	0.0	?	-16.9
CCCCCCCC(=O)Nc1ccc(S(=O)(=O)Nc2nccs2)cc1	-3.5	-2.9%	21.4
CCOc1ccccc1N(CC(=O)NCCc1ccccc1)C(=O)CCC(=O)Nc1ccccn1	5.3	3.1%	18.1
CC(C)=CCC12Oc3cc(O)ccc3C1(O)Oc1cc(O)c([C@H]3C=C(C)CC(c4ccc(O)cc4O)[C@H]3C(=O)c3ccc(O)cc3O)c(O)c1C2=O (stereo not given in full)	-43.6	-19.8%	-52.1*
CC(=O)NC(CSc1cc(C)nc2ccc(Br)cc12)C(=O)O (stereo not given)	-1.6	25.2%	-6.4
CN(C)/C=N/c1cc(=O)n(Cc2ccccc2)c(=O)n1C	5.4	10.9%	23.6
CCOC(=O)c1ccc2c(c1)C(=O)N(C1CCCCC1)C2=O	3.9	-2.8%	31.2
COC(=O)[C@@]12C[C@@H](CC(=O)N3CCC(c4ccccc4)CC3)C(=O)N(Cc3ccc4c(c3)OCO4)C1=CCC(C)(C)C2	-5.4	/	-8.5
Cc1cc(Br)c2c(c1)=C(c1sc(N3CCCCCC3)nc1O)C(=O)N=2	5.5	24.5%	6.4
CCOC(=O)C(C)Sc1nc(-c2ccccn2)ncc1OC (stereo not given)	-8.3	-33.2%	-5.8
CCc1nc2c(OCc3cc(Cl)cc(Cl)c3)cccn2c1N(C)C(=O)CC(C)C	-15.6	/	-65.5*
SMILES	D3 ag	a7 integrin act	D3 antag
CNC[C@H](CC1CCCCC1)NC[C@H](CO)NCCc1cccc(C(F)(F)F)c1	-35.1	-45.4%	-84.0*
O=C(COC(=O)c1ccccc1OCc1ccc(Cl)cc1)NCC1CCCO1 (stereo not given)	-1.3	1.6%	-5.3
CCN(CC)CCn1c(NC(=O)c2ccc(C(F)(F)F)cc2)nc2ccccc21	-10.9	-9.8%	-54.2*
Cc1cc(C)nc(NC(=O)/C=C/c2ccccc2Cl)n1	-2.2	-46.6%	-22.6
CC(C)(C)[C@@H]1C=C(C(=O)N2CCOCC2)O[C@H](OCc2ccc(CO)cc2)C1	-16.1	1.1%	-24.3
O=C(Nc1cccc(N2CCCC2)c1)c1cccs1	-33.3	5.2%	-50.9*
COc1ccc(CCn2c(N)cc(=O)[nH]c2=O)cc1OC	-13.2	5.2%	-86.4*
CCCCCNc1nc(N2CCCC2)c2c(c1C#N)CCN(C)C2	1.4	-55.1%	-65.5*
CCCN(CCC)CC(O)CN(c1cc([N+](=O)[O-])ccc1OC)S(=O)(=O)c1ccccc1 (stereo not given)	-1.2	-35.6%	-65.3*
COc1ccc(CNC(=O)C2CC(c3ccc(OC)cc3)=NO2)cc1 (stereo not given)	-6.0	-0.8%	-10.5
CCC(C)/C(C)=N/NC(=O)CSc1nc2ccccc2[nH]1 (stereo not given)	-0.3	?	1.4
CN(C)C(=O)c1cn(-c2ccccc2)nc1-c1cc2ccccc2o1	18.2	3.0%	-16.2
Nc1nn(-c2ccccc2)nc1C(=O)OCc1ccccc1	-13.7	38.4%	-64.6*
O=C1c2ccccc2C(=O)N1Cc1cc(Cl)c(O)c([N+](=O)[O-])c1	-7.1	20.2%	-8.2
CCOc1ccccc1OCCOc1ccccc1OC(C)C	2.1	-7.3%	8.1
Nc1nc(NCc2ccco2)nc(N2CCN(Cc3ccccc3)CC2)c1[N+](=O)[O-]	-13.6	-0.2%	-78.7*
